The source of these data is PubChem BioAssay AID2012 (Sanford-Burnham Center for Chemical Genomics, 2009).

In this assay the target is Eukaryotic translation initiation factor 4H (Homo sapiens) (UniProt Q15056). The experiment in a line: human eIF4H binding inhibitors, primary screen, translation initiation inhibitor project, biochemical, uHTS, fluorescence polarization (AID 2012).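 Also: calls also rest on retests at 20 µM and on dose response follow-up.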 As to conditions: eIF4H fluorescence polarization binding assay, stronger effect = higher value. A general note: Polarisation of emitted light reports the rotation of a fluorescent probe.

Molecules are shown by their SMILES. About 2,700 (0.93%) of roughly 290,000 compounds were called active. No rule for the calls is given here. Shown is part of a subset that was picked to be rich in actives.

Take `CC(=O)c1ccc(NC(=O)CCc2nnc3ccc(NCc4ccco4)nn23)cc1`: the inhibition (at 35 µM) is 38.5% (inactive). Turning to `Cc1ccc(C(=O)Nc2nnc(-c3cccs3)s2)cc1C`, the inhibition (at 35 µM) was -2.7% (inactive). Still for that read-out and setting: the same measure for `Cc1ccc(C)c(N2CCN(C(=O)CCCCCn3c(=S)[nH]c4ccc(N5CCOCC5)cc4c3=O)CC2)c1`: 1.4% (inactive); for `COC(=O)c1cc(CNC(=O)CC(C)c2ccccc2)ccc1OC` (stereo not drawn): -2% (inactive). Take `O=C1CCCC(O)=C1N=Nc1ccc2ncsc2c1`: the inhibition is, setting by setting: (at 35 µM) 69.2% (active); (confirmation average, at 20 µM) 94.3%. On to `CC(=O)Nc1ccc(N2C(=O)C3C4C=CC(CC4)C3C2=O)cc1` (stereo not drawn), for which the inhibition (at 35 µM) was -5.9% (inactive). For the molecule `CCOc1ccc(NC(=O)c2ccc(NC(=O)C3CCCO3)cc2)cc1` (stereo not drawn), the inhibition (at 35 µM) was -9.4% (inactive). On to `O=C(COC(=O)CCC(=O)c1cccs1)NCc1ccco1`, for which the inhibition by setting is: (at 35 µM) 87% (active); (confirmation average, at 20 µM) 63.4%.

In the case of `COc1cc(OC)c(NC(=O)C2CCCN2C(=O)OCc2ccccc2)cc1Cl` (stereo not drawn), the inhibition (at 35 µM) is -2% (inactive).

In the case of `COc1ccc(Cc2nnc(NC(=O)Cc3cccs3)s2)cc1`, the inhibition (at 35 µM) was 71.3% (active).

For the molecule `CC(=O)c1cnc(SCCN2C(=O)c3ccccc3C2=O)nc1C`, for the setting “at 35 µM”, the inhibition is -11.9% (inactive). Consider `O=S(=O)(Oc1ccccc1C(=S)N1CCOCC1)c1ccc(Cl)cc1`, for which the inhibition (at 35 µM) was 1% (inactive). On to `CN(C(=O)CCNC(=O)Cn1ccc2ccccc2c1=O)c1ccc(Br)cc1`, for which the inhibition (at 35 µM) is 1.5% (inactive). `CCc1cccc(C)c1NC(=O)CSc1nnc(-c2ccco2)n1N`: the inhibition (at 35 µM) is 6.1% (inactive). For `Cc1ccc(NS(=O)(=O)c2ccc(C(C)(C)C)cc2)cn1`, the inhibition (at 35 µM) was -2.4% (inactive). `Cc1cc2occ(CC(=O)NNC(=O)c3ccccc3F)c2cc1C`: the inhibition (at 35 µM) was -3% (inactive). Still for that read-out and setting: in the case of `COc1cc(C(=O)N2CCN(C)CC2)cc(OC)c1OC` it was -6.9% (inactive). Regarding `Cc1cccn2c(=O)c(C=O)c(Nc3ccc(S(N)(=O)=O)cc3)nc12`, the inhibition (at 35 µM) was -1.8% (inactive).

`Cc1nnc(N(Cc2ccco2)C(=O)c2ccno2)s1`: the inhibition (at 35 µM) is 55.4% (active). As for `O=C(N/N=C/c1ccc(OCc2ccccc2)cc1)c1ccc(O)cc1`, the inhibition (at 35 µM) is -5.8% (inactive). Turning to `NS(=O)(=O)c1ccc(NC(=S)N2CCCC2)cc1`, the inhibition runs as follows: (at 35 µM) 102% (active); (confirmation average, at 20 µM) 104%. For `Cc1ccc(C)c(SCc2nc3sc(C(=O)O)c(C)c3c(=O)[nH]2)c1`, where the note is “at 35 µM”, the inhibition is 2.9% (inactive).

As for `c1ccc(C2=Nc3cccc4cccc(c34)N2)cc1`, the inhibition (at 35 µM) is -0.5% (inactive). Still for that read-out and setting: in the case of `Cc1nn(C)cc1S(=O)(=O)N1CCN(c2ccc(F)cc2)CC1` it was 1% (inactive). For `O=C1CC(NNc2ccccc2)C(=O)N1c1cccc(Cl)c1` (stereo not drawn), for the setting “at 35 µM”, the inhibition is -1.9% (inactive). Consider `CCCC(=O)N1CCc2[nH]c3ccccc3c2C1`, for which the inhibition (at 35 µM) is -0.2% (inactive).

`S=C(NCCc1ccccc1)N1CCn2cccc2C1c1ccncc1` (stereo not drawn): the inhibition (at 35 µM) was 8.3% (inactive). For `CCn1c(/C=C/c2ccc([N+](=O)[O-])o2)nc2ccccc2c1=O`, the inhibition reads like this: (at 35 µM) 83.6% (active); (confirmation average, at 20 µM) 56.8%. Take `Cc1cc(NC(=O)CN2CCCC(C)C2)n(-c2nc3ccccc3s2)n1` (stereo not drawn): the inhibition (at 35 µM) was -0.6% (inactive). On the same count and under the same terms, in the case of `c1ccc(CCC2=NCCn3cccc32)cc1` it was 61.9% (active); in that of `CCCc1cc(C(=O)Nc2ccc(Cl)cn2)cs1`, 2.5% (inactive). On to `COc1ccc(CN2CCN(C(=O)CCC(=O)Nc3nnc(C(C)C)s3)CC2)cc1F`, for which, where the note is “at 35 µM”, the inhibition is -7.1% (inactive). On to `CCC(=O)Nc1ccc(C(=O)NNC(=O)c2ccc(Cl)cc2)cc1`, for which, where the note is “at 35 µM”, the inhibition is 8% (inactive). Consider `O=C(CSc1ncn[nH]1)N/N=C/c1ccc(F)cc1`, for which the inhibition (at 35 µM) is -1.2% (inactive). For `Cc1ccc(C(C)C)cc1OCC(=O)Nc1ccccc1N1CCCC1`, where the note is “at 35 µM”, the inhibition is -15.8% (inactive). In the case of `COc1ccc(NC2=CC(=S)NC(C)(C)C2)cc1`, the inhibition by setting is: (at 35 µM) 67.8% (active); (confirmation average, at 20 µM) 62.7%.

For `Nc1c(C(=O)c2cccs2)sc2nsc(SCCN3CCCCC3)c12`, for the setting “at 35 µM”, the inhibition was 47.9% (inactive).

For the molecule `CSCCC(NS(=O)(=O)c1ccccc1F)C(=O)N1CC=C(c2ccccc2)CC1` (stereo not drawn), for the setting “at 35 µM”, the inhibition is 0% (inactive). For the molecule `C=CCNC(=O)/C=C/c1ccc(C(C)C)cc1`, the inhibition (at 35 µM) is 3.9% (inactive). Turning to `COc1ccc(Cc2nnc(NC(=O)c3ccc(OC)cc3OC)s2)cc1`, the inhibition (at 35 µM) is 4.9% (inactive). As for `Oc1ccc(N=Cc2c(O)ccc3ccccc23)cc1`, the inhibition (at 35 µM) is 19% (inactive). Turning to `CCc1ccc(NC(=O)CN2CCC(C(=O)c3ccc(OC)cc3)CC2)cc1`, for the setting “at 35 µM”, the inhibition is -2.2% (inactive). Regarding `CC(Oc1ccccc1)C(=O)Nc1c2c(nn1-c1ccccc1)CS(=O)C2` (stereo not drawn), where the note is “at 35 µM”, the inhibition was -8.2% (inactive). Same read-out and setting: in the case of `CCCNC(=O)CSc1nc(Cc2ccccc2)nc2ccccc12` it was -6.2% (inactive); in that of `COC(=O)COc1ccc2c(=O)c(Oc3ccccc3Br)coc2c1`, 5.6% (inactive); in that of `O=C(OCC1O[C@@H](OC(=O)c2cc(O)c(O)c(O)c2)[C@@H](OC(=O)c2cc(O)c(O)c(O)c2)[C@@H](OC(=O)c2cc(O)c(O)c(O)c2)[C@@H]1OC(=O)c1cc(O)c(O)c(O)c1)c1cc(O)c(O)c(O)c1` (stereo partly drawn), 92% (active).

`O=c1nc(N/N=C/c2ccco2)cn[nH]1`: the inhibition is 76.3% (active) (at 35 µM) and 73.4% (confirmation average, at 20 µM). Regarding `O=C(NCCCn1ccnc1)C(=O)NCC1OCCN1S(=O)(=O)c1cc(F)ccc1F` (stereo not drawn), the inhibition (at 35 µM) is 86.5% (active).

As to `Cc1ccc(S(=O)(=O)N2CCC(C)CC2)cc1C(=O)NCc1ccccn1`, for the setting “at 35 µM”, the inhibition was -2.5% (inactive). On to `COc1ccccc1C1=Nc2cccc3cccc(c23)N1`, for which the inhibition is 99.8% (active) (at 35 µM) and 108% (confirmation average, at 20 µM). As for `O=C(COc1ccc([N+](=O)[O-])cc1)Nc1ccc(N2CCCC2)cc1`, the inhibition (at 35 µM) was 13.8% (inactive).

On to `O=C(Nc1ccc2c(c1)OCO2)c1sc2cc(Cl)ccc2c1Cl`, for which the inhibition (at 35 µM) is -4% (inactive).

Consider `O=C(NNS(=O)(=O)c1ccc(F)cc1)c1ccc([N+](=O)[O-])cc1Cl`, for which, where the note is “at 35 µM”, the inhibition was -5.4% (inactive). For the molecule `COc1ccc(S(=O)(=O)N2CCOC2CNC(=O)C(=O)NCc2ccc(F)cc2)cc1` (stereo not drawn), the inhibition (at 35 µM) is -9.2% (inactive). Consider `CC(=O)c1cccc(NC(=O)C2CCN(C(=O)c3ccccc3Cl)CC2)c1`, for which the inhibition (at 35 µM) was 3.5% (inactive). With `COc1ccc(C2CC(c3ccc([N+](=O)[O-])cc3)=NN2C(C)=O)cc1` (stereo not drawn), for the setting “at 35 µM”, the inhibition is 2.5% (inactive).

Take `CCOc1ncccc1C(=O)NCCc1ccc(OC)cc1`: the inhibition (at 35 µM) is -1.9% (inactive). Regarding `Cc1cc(C)c2nc(-c3ccco3)cc(C(=O)O)c2c1`, the inhibition (at 35 µM) is 103% (active). Still for that read-out and setting: in the case of `Cc1cc(C)nc(N/N=C/c2ccncc2)n1` it was -8.8% (inactive). Still for that read-out and setting: in the case of `O=C(c1ccc[nH]c1=S)N1CCN(S(=O)(=O)c2ccc(Br)cc2Cl)CC1` it was -10.2% (inactive); in that of `O=C1CC(c2ccccc2)C(=O)N1c1cccc(O)c1` (stereo not drawn), -6.1% (inactive).

One may read the inhibition as the change of the read-out against control, counted positive when it falls.
